The full ranking holds about 110,000 compounds; the median of “z-score” is about -0.1, and the highest 2% start at about 2. Only a selection was taken, and the highest values are over-represented in it overall. Calls of active or inactive are those of the source.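 Rule for the calls: active = z-score in the third read window above 3 or below -3; inactive = the rest.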

In this experiment the target is Metabotropic glutamate receptor 8 (Rattus norvegicus) (UniProt P70579). The experiment in a line: rat mGluR8 modulators via GIRK flux, primary screen, cell-based, thallium flux, HTS (AID 488969). The conditions noted are these: HEK293 rat mGluR8, GIRK (G protein-gated inwardly rectifying potassium channel) thallium flux, FluoZin2; at 10 µM; stronger effect = higher value; submaximal glutamate (EC20) added with thallium.
Chain of Metabotropic glutamate receptor 8 (Rattus norvegicus) (P70579 whole entry, looked up): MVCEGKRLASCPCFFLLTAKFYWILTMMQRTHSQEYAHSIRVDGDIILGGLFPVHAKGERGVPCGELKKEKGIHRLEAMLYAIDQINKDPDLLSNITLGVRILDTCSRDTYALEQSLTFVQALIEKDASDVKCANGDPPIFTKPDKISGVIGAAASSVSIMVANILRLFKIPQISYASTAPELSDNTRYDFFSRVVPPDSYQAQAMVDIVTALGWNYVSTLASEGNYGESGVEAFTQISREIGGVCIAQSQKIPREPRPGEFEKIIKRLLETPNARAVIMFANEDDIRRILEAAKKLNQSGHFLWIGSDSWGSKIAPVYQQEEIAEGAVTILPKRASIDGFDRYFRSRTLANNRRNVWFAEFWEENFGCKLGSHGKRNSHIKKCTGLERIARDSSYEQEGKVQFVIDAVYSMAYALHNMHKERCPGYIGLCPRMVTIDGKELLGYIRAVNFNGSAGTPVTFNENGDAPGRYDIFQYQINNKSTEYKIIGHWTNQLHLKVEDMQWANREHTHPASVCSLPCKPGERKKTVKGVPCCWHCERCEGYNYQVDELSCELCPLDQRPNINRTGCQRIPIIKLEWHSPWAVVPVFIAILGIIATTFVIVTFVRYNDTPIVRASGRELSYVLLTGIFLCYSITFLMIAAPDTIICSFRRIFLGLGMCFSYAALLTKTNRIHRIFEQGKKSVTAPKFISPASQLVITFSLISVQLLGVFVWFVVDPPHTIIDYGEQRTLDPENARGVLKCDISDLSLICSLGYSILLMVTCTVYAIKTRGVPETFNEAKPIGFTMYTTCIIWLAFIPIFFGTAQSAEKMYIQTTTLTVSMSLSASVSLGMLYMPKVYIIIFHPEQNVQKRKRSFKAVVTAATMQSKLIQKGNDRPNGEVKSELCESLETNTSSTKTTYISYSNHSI
Molecule `Cc1ccc(-n2cc(-c3ccc([N+](=O)[O-])cc3)[nH]c2=S)c(C)c1` came in with a z-score of 2.99.

On to `Cc1cccnc1NC(=S)NC(=O)c1cncc(Br)c1`, for which the z-score came to -0.14.

On to `Cc1cccc(-n2cc[nH]c2=S)c1`, for which the z-score is 0.0616.

As for `Cc1nc(NC(C)C(=O)O)c2nc(C)oc2n1` (stereo unspecified), the z-score was -0.0905.

As for `Cc1ccc(-c2nnc(Nc3ccccc3)o2)cc1`, the z-score was 1.1.

For the molecule `Cc1ccc(-n2c(CSc3nc(C)cc(C)n3)nnc2SCC(=O)NCc2ccco2)cc1`, the z-score was 8.78 (active).

On to `CSc1cccc(NC(=O)CN(c2ccccc2)S(=O)(=O)N(C)C)c1`, for which the z-score was 3.6 (active).

With `O=C1C2C3C=CC([C@@H]2C(=O)N1c1nccs1)C31CC1` (stereo partly specified), the z-score was determined as -0.0608.

On to `O=C(/C=C/c1ccccc1)c1cc(Br)ccc(=O)c1O`, for which the z-score is 14 (active).

Take `CCc1ccc(C(=O)NC(=S)Nc2ccc3c(c2)OCCO3)cc1`: the z-score is 0.946.

On to `Cc1ccccc1NC(=O)C(=O)NC(C)CCc1ccccc1` (stereo unspecified), for which the z-score was 7.37 (active).

In the case of `COC(=O)CCC(=O)Nc1ccc(C)cc1OC(=O)CCC(=O)OC`, the z-score came to 0.273.

`CCOC(=O)c1nnn(-c2nonc2N)c1-c1cccc2ccccc12` registered a z-score of -1.66.

In turn, `O=C1Nc2ccccc2SC(c2ccccc2)C1O` (stereo unspecified) had a z-score of -0.0924.

On to `Cn1c(=O)[nH]c(=O)c2c1nc(NCCCO)n2CCCc1ccccc1`, for which the z-score is 0.0396.

`Cc1ccc(-n2c(=S)[nH]c3c(oc4ccccc43)c2=O)cc1` yielded a z-score of 0.618.

In turn, `CCCCOc1ccc(Br)cc1/C(C)=N/NC1=NCCN1` came in with a z-score of 1.54.

`CCOc1ccc(OCCOCCNCCOC)cc1` displayed a z-score of 0.0989.

Turning to `Cc1cc(=O)n2[nH]c(-c3ccccc3)cc2n1`, the z-score stood at -0.312.

The molecule `Cc1cc(Cl)ccc1OC(C)C(=O)Nc1ccc([N+](=O)[O-])cn1` (stereo unspecified) gave a z-score of 2.07.

`CCCCn1c(=N)n(CC(=O)c2ccco2)c2ccccc21` gave a z-score of -0.268.

Molecule `COc1ccc(CC(=O)O/N=C(\N)Cc2cccc3ccccc23)cc1OC` came in with a z-score of -0.317.

For `O=C(CSc1nc2nc3c(cc2c(=O)n1-c1ccccc1)CCCC3)Nc1ccccc1`, the z-score was -0.468.

Consider `O=C(N/N=C/c1c[nH]c2ccccc12)c1cc(-c2cccc3ccccc23)n[nH]1`, for which the z-score came to -0.463.

`Cc1ccc(CN(Cc2ccco2)S(=O)(=O)c2ccc(S(=O)(=O)NCC3CCCO3)cc2)cc1` (stereo unspecified): the z-score was -0.00067.

Regarding `COc1ccccc1OCc1ccc(C(=O)NN)cc1`, the z-score is -0.037.

In turn, `O=C(NCCc1ccccc1F)/C(=C/c1cccnc1)NC(=O)c1ccccc1` gave a z-score of 0.0991.

Turning to `O=C(NC(=S)Nc1nc2ccccc2s1)c1ccco1`, the z-score was 8.72 (active).

With `Cc1cc(C)n(S(=O)(=O)c2ccc(C(C)(C)C)cc2)n1`, the z-score stood at -1.41.

`O=C(N/N=C/c1ccccc1Cl)c1cccc(F)c1` gave a z-score of -0.342.

`O=C(c1ccc(F)cc1)N1CCN(c2ncccn2)CC1` showed a z-score of -0.204.

Consider `CC(C)C(=O)NC(=S)Nc1ccccc1C(F)(F)F`, for which the z-score is 0.0217.

On to `CC(CN1CCN(C)CC1)OC(=O)c1ccc(Cl)cc1` (stereo unspecified), for which the z-score was 1.05.

`O=C(Nc1ccc(S(=O)(=O)Nc2ncccn2)cc1)c1ccc(Br)s1`: the z-score was 0.347.

As for `COc1ccc(Cn2c(=S)[nH]c3ccsc3c2=O)cc1`, the z-score is 3.86 (active).

Turning to `Cc1csc(N(C(=O)c2cccc(S(=O)(=O)N3CCCC3)c2)c2ccccc2)n1`, the z-score was -0.475.

Take `CCOC(=O)CSc1c(-c2ccccc2)c2cc(Cl)ccc2[nH]c1=O`: the z-score is -0.516.

Molecule `CC(=O)Nc1nc2c(F)cccc2s1` came in with a z-score of 0.033.

For `O=C(NC(Nc1nc2ccc([N+](=O)[O-])cc2s1)(C(F)(F)F)C(F)(F)F)c1ccccc1Cl`, the z-score was 9.65 (active).

The molecule `CCCC1S/C(=N/N=C/c2ccc(C)cc2)N(Cc2ccc(OC)cc2)C1=O` (stereo unspecified) registered a z-score of 0.151.

Take `COc1ccccc1NC(=S)Nc1cccc2cnccc12`: the z-score was -0.138.

Regarding `Cc1sc2nc(C)n(/N=C/c3ccc(O)cc3)c(=O)c2c1C`, the z-score turned out to be -0.305.

For `COc1ccc(-c2noc(-c3ccc(Cl)cc3[N+](=O)[O-])n2)cc1OC`, the z-score was -0.0457.

`FC(F)(F)c1cccc(-c2nnc3ccc(C(F)(F)F)cn23)c1` returned a z-score of 0.312.

`Cc1ccccc1Cn1ccc(NC(=O)c2nc3ncccn3n2)n1` returned a z-score of -1.29.

As for `Cc1ccc(S(=O)(=O)/N=C(/NC(=S)Nc2ccccc2)c2ccccc2)cc1`, the z-score came to 0.34.

Regarding `COc1cc(C2CC(=O)c3c(ccc4ccccc34)N2)ccc1O` (stereo unspecified), the z-score amounted to 0.11.

`COc1ccccc1N1CCN(S(=O)(=O)c2ccccc2F)CC1`: the z-score is -0.52.

Consider `CC/C(=N\NC(=S)Nc1cc(C)ccc1C)c1ccc(OC(F)F)cc1`, for which the z-score is 3.47 (active).

As for `N#CC1=C(S)N(c2ccccc2)C(c2ccc(-c3cccc(Cl)c3)o2)NC1=O` (stereo unspecified), the z-score amounted to -0.292.

`CCc1ccc(/C=C\C(=O)N2CCc3ccccc3C2)cc1` displayed a z-score of -0.105.

`CCN(CC)CC(=O)Nc1ccc2c(c1)Nc1ccccc1CC2`: the z-score amounted to 2.49.

As for `O=C(Cn1cnc2c(nnn2Cc2ccc(F)cc2)c1=O)N1CCN(c2ccccc2)CC1`, the z-score is -0.0198.

On to `NC(=O)SCC(=O)Nc1ccc(Cl)cc1`, for which the z-score is 5.18 (active).

As for `O=C(/C=C/c1ccccc1)NC(NC(=S)Nc1cccc(O)c1)C(Cl)(Cl)Cl` (stereo unspecified), the z-score came to 2.09.

`CCC1(O)CC(C(=O)OC)=NN1C(=O)c1ccccc1` (stereo unspecified) registered a z-score of 0.602.

As to `Cn1c(N)c(C(=O)c2ccccc2)c(=O)n(C)c1=O`, the z-score was -0.397.

For `O=C(Cc1cccs1)N(Cc1ccco1)C1(C(=O)NC2CCCCC2)CCCCC1`, the z-score is 1.89.

For the molecule `CCOC(=O)c1c(C)nc2sc3c(=O)n(-c4ccc(C(C)=O)cc4)cnc3c2c1-c1ccc(Cl)cc1`, the z-score is -0.533.

As to `Fc1cccc(-n2c(-c3ccco3)nc3nc4ccccc4nc32)c1`, the z-score is 3.05 (active).

`Brc1ccc(C2=CC(c3cccs3)n3ncnc3N2)cc1` (stereo unspecified) gave a z-score of -1.55.

Regarding `O=C(Nc1nc(-c2cc(Cl)sc2Cl)cs1)c1ccc(Br)s1`, the z-score is 0.0927.

In turn, `CCSC(=O)NC12CC3CC(CC(C3)C1)C2` showed a z-score of -0.316.

With `CCOC(=O)Cn1c(=O)oc2cc(S(=O)(=O)Nc3ccc(N(CC)CC)cc3C)ccc21`, the z-score came to 2.74.

With `CCC(=O)Nc1ccc(N2CCN(Cc3ccccc3)CC2)cc1`, the z-score is 0.042.

In turn, `Cc1ccc(NC(=O)CSCCc2ccccn2)nc1` came in with a z-score of 0.022.

Turning to `CC1CC(C)CN(C(=O)c2cc(-c3ccccn3)nc3ccccc23)C1` (stereo unspecified), the z-score was -1.27.

As for `Cc1ccc(NC(=O)N2CCc3ccccc32)cc1`, the z-score was found to be 1.99.

As for `CCOc1ccc(C(C)=O)cc1N1C(=O)C2C(C1=O)C1C=CC2C12CC2` (stereo unspecified), the z-score is 4.92 (active).

On to `Cn1c(=O)[nH]c(=O)c2c1nc(NC1CCCCC1)n2Cc1ccccc1`, for which the z-score was 0.331.

With `Cn1cc(CNC(=O)C2CCCCC2)cn1`, the z-score amounted to -0.556.

The molecule `CCCNC(=O)Cn1cnc2sc(C(=O)N3CCCC(C(=O)OCC)C3)c(C)c2c1=O` (stereo unspecified) yielded a z-score of -1.05.

Molecule `Cc1ccccc1NC(=O)c1csc2c1CCCC2` gave a z-score of -0.435.

`Cc1ccc2nc(-c3ccc(Br)o3)oc(=O)c2c1` yielded a z-score of -0.0466.

Regarding `COCCNC(=O)c1cc2ncc(Br)cn2n1`, the z-score was 0.00586.

Molecule `CCCCNC(=S)Nc1ccc([N+](=O)[O-])cc1` came in with a z-score of 2.

(Values after PubChem BioAssay AID488969 (Vanderbilt High Throughput Screening Facility, 2010).)
